29 molecules from publication PMC9911399, “Two distinct binding modes provide the RNA-binding protein RbFox with extraordinary sequence specificity” can be followed below.

First the molecules themselves.
T1: RBFOX1 RRM RbFoxmut (Fox-RRM*) (Homo sapiens, UniProt Q9NWB1 109-208, R118D;E147R;N151S;E152T)
T1 sequence: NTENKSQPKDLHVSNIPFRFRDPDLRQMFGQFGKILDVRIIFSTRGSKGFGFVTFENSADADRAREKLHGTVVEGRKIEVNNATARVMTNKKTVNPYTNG

B1: CUCACAU (DNA:RNA)
RNA: GGGAGACCGGAAUUCAGAUUGUCCCUCACAUUUAAAUCCCGUCGUAGCCACCA
DNA 1: CAATCTGAATTCCGGTCTCCC
DNA 2: TGGTGGCTACGACGGGATT
B2: AUGCAGC (DNA:RNA)
RNA: B1 RNA with C25A, C27G, A28C, C29A, A30G, U31C
DNA 1: CAATCTGAATTCCGGTCTCCC
DNA 2: TGGTGGCTACGACGGGATT
B3: AGUCCCU (DNA:RNA)
RNA: B1 RNA with C25A, U26G, C27U, A28C, A30C
DNA 1: CAATCTGAATTCCGGTCTCCC
DNA 2: TGGTGGCTACGACGGGATT
B4: GAAGUCC (DNA:RNA)
RNA: GGGAGACCGGAAUUCAGAUUGUCCGAAGUCCUUAAAUCCCGUCGUAGCCACCA
DNA 1: CAATCTGAATTCCGGTCTCCC
DNA 2: TGGTGGCTACGACGGGATT
B5: UGCCAGA (DNA:RNA)
RNA: B1 RNA with C25U, U26G, A28C, C29A, A30G, U31A
DNA 1: CAATCTGAATTCCGGTCTCCC
DNA 2: TGGTGGCTACGACGGGATT
B6: GUGGUUG (DNA:RNA)
RNA: B4 RNA with A26U, A27G, C30U, C31G
DNA 1: CAATCTGAATTCCGGTCTCCC
DNA 2: TGGTGGCTACGACGGGATT
B7: UCCUUGG (DNA:RNA)
RNA: B1 RNA with C25U, U26C, A28U, C29U, A30G, U31G
DNA 1: CAATCTGAATTCCGGTCTCCC
DNA 2: TGGTGGCTACGACGGGATT
B8: GUCGUGG (DNA:RNA)
RNA: B4 RNA with A26U, A27C, C30G, C31G
DNA 1: CAATCTGAATTCCGGTCTCCC
DNA 2: TGGTGGCTACGACGGGATT
B9: UUGUUGG (DNA:RNA)
RNA: B1 RNA with C25U, C27G, A28U, C29U, A30G, U31G
DNA 1: CAATCTGAATTCCGGTCTCCC
DNA 2: TGGTGGCTACGACGGGATT
B10: UUGGUUG (DNA:RNA)
RNA: B4 RNA with G25U, A26U, A27G, C30U, C31G
DNA 1: CAATCTGAATTCCGGTCTCCC
DNA 2: TGGTGGCTACGACGGGATT
B11: GUGGUGG (DNA:RNA)
RNA: B4 RNA with A26U, A27G, C30G, C31G
DNA 1: CAATCTGAATTCCGGTCTCCC
DNA 2: TGGTGGCTACGACGGGATT
B12: UCCGUCA (DNA:RNA)
RNA: B4 RNA with G25U, A26C, A27C, C31A
DNA 1: CAATCTGAATTCCGGTCTCCC
DNA 2: TGGTGGCTACGACGGGATT
B13: GUAGCCA (DNA:RNA)
RNA: B4 RNA with A26U, U29C, C31A
DNA 1: CAATCTGAATTCCGGTCTCCC
DNA 2: TGGTGGCTACGACGGGATT
B14: ACACUGG (DNA:RNA)
RNA: B4 RNA with G25A, A26C, G28C, C30G, C31G
DNA 1: CAATCTGAATTCCGGTCTCCC
DNA 2: TGGTGGCTACGACGGGATT
B15: CCCCAGA (DNA:RNA)
RNA: B1 RNA with U26C, A28C, C29A, A30G, U31A
DNA 1: CAATCTGAATTCCGGTCTCCC
DNA 2: TGGTGGCTACGACGGGATT
B16: UAAACAG (DNA:RNA)
RNA: B1 RNA with C25U, U26A, C27A, U31G
DNA 1: CAATCTGAATTCCGGTCTCCC
DNA 2: TGGTGGCTACGACGGGATT
B17: CACGGCC (DNA:RNA)
RNA: B4 RNA with G25C, A27C, U29G
DNA 1: CAATCTGAATTCCGGTCTCCC
DNA 2: TGGTGGCTACGACGGGATT
B18: GCCUUGU (DNA:RNA)
RNA: B1 RNA with C25G, U26C, A28U, C29U, A30G
DNA 1: CAATCTGAATTCCGGTCTCCC
DNA 2: TGGTGGCTACGACGGGATT
B19: GGCGGCC (DNA:RNA)
RNA: B4 RNA with A26G, A27C, U29G
DNA 1: CAATCTGAATTCCGGTCTCCC
DNA 2: TGGTGGCTACGACGGGATT
B20: GCCUUGC (DNA:RNA)
RNA: B4 RNA with A26C, A27C, G28U, C30G
DNA 1: CAATCTGAATTCCGGTCTCCC
DNA 2: TGGTGGCTACGACGGGATT
B21: GCCUUUU (DNA:RNA)
RNA: B1 RNA with C25G, U26C, A28U, C29U, A30U
DNA 1: CAATCTGAATTCCGGTCTCCC
DNA 2: TGGTGGCTACGACGGGATT
B22: GCCUCGU (DNA:RNA)
RNA: B1 RNA with C25G, U26C, A28U, A30G
DNA 1: CAATCTGAATTCCGGTCTCCC
DNA 2: TGGTGGCTACGACGGGATT
B23: GCCUUCA (DNA:RNA)
RNA: B4 RNA with A26C, A27C, G28U, C31A
DNA 1: CAATCTGAATTCCGGTCTCCC
DNA 2: TGGTGGCTACGACGGGATT
B24: GCCUUGA (DNA:RNA)
RNA: B4 RNA with A26C, A27C, G28U, C30G, C31A
DNA 1: CAATCTGAATTCCGGTCTCCC
DNA 2: TGGTGGCTACGACGGGATT
B25: GCUUGCC (DNA:RNA)
RNA: B4 RNA with A26C, A27U, G28U, U29G
DNA 1: CAATCTGAATTCCGGTCTCCC
DNA 2: TGGTGGCTACGACGGGATT
B26: GGCCUUG (DNA:RNA)
RNA: B4 RNA with A26G, A27C, G28C, C30U, C31G
DNA 1: CAATCTGAATTCCGGTCTCCC
DNA 2: TGGTGGCTACGACGGGATT
B27: GCCUUAA (DNA:RNA)
RNA: B1 RNA with C25G, U26C, A28U, C29U, U31A
DNA 1: CAATCTGAATTCCGGTCTCCC
DNA 2: TGGTGGCTACGACGGGATT
B28: GCCUGCG (DNA:RNA)
RNA: B4 RNA with A26C, A27C, G28U, U29G, C31G
DNA 1: CAATCTGAATTCCGGTCTCCC
DNA 2: TGGTGGCTACGACGGGATT
B29: GUCGGCC (DNA:RNA)
RNA: B4 RNA with A26U, A27C, U29G
DNA 1: CAATCTGAATTCCGGTCTCCC
DNA 2: TGGTGGCTACGACGGGATT

Where a chain is given by its changes, count along the chain named. Whole data set: some 16,000 sequences, median “ka relative to ugcaugu” near 0.096, cut for the highest 2% near 0.35. The entries come from a sample that favours the highest values as a whole.

The assay deals with T1, RBFOX1 RRM RbFoxmut (Fox-RRM*). The assay can be described thus: EMSA; HiTS-Eq, 1 nM pool, 10 min; buffer printed only for the single-RNA assays: 10 mM Tris pH 7.5, 150 mM NaCl, 3.4 mM EDTA, 0.001% NP-40, 30 C. The conditions noted are these: tags: His6 N-terminal (pET28a); label: 5' 32P. An outline of the steps: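 Purified RbFox RRM (wild type or mutant) was equilibrated for 10 min in 50 µL with 1 nM of a 5′-radiolabelled pool of RNA with 7 randomized nucleotides, its flanks annealed to DNA oligonucleotides, across increasing protein concentrations. Free RNA was separated by 8% native PAGE, excised, reverse-transcribed, PCR-barcoded and sequenced on an Illumina HiSeq 2500. Relative association constants came from read-count changes of each variant against the control reaction, normalised to the cognate motif.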
Regarding B1, the binding signal was 0.0911 KA relative to UGCAUGU.

Take B2: the binding signal was 0.106 KA relative to UGCAUGU.

With B3, the binding signal is 0.0659 KA relative to UGCAUGU.

Take B4: the binding signal was 0.0491 KA relative to UGCAUGU.

With B5, the binding signal was 0.116 KA relative to UGCAUGU.

With B6, the binding signal is 0.737 KA relative to UGCAUGU.

As to B7, the binding signal is 0.0776 KA relative to UGCAUGU.

On to B8, for which the binding signal was 0.112 KA relative to UGCAUGU.

For the molecule B9, the binding signal was 0.117 KA relative to UGCAUGU.

Turning to B10, the binding signal was 0.65 KA relative to UGCAUGU.

On to B11, for which the binding signal is 0.15 KA relative to UGCAUGU.

For the molecule B12, the binding signal was 0.111 KA relative to UGCAUGU.

On to B13, for which the binding signal is 0.082 KA relative to UGCAUGU.

Take B14: the binding signal was 0.123 KA relative to UGCAUGU.

As to B15, the binding signal is 0.0916 KA relative to UGCAUGU.

Turning to B16, the binding signal was 0.0612 KA relative to UGCAUGU.

For the molecule B17, the binding signal is 0.18 KA relative to UGCAUGU.

On to B18, for which the binding signal is 0.714 KA relative to UGCAUGU.

For the molecule B19, the binding signal is 0.16 KA relative to UGCAUGU.

Consider B20, for which the binding signal was 0.387 KA relative to UGCAUGU.

Consider B21, for which the binding signal was 0.0724 KA relative to UGCAUGU.

Consider B22, for which the binding signal was 0.224 KA relative to UGCAUGU.

On to B23, for which the binding signal is 0.146 KA relative to UGCAUGU.

Regarding B24, the binding signal was 0.561 KA relative to UGCAUGU.

Take B25: the binding signal was 0.239 KA relative to UGCAUGU.

For the molecule B26, the binding signal is 0.478 KA relative to UGCAUGU.

As for B27, the binding signal is 0.0981 KA relative to UGCAUGU.

With B28, the binding signal was 0.172 KA relative to UGCAUGU.

For the molecule B29, the binding signal was 0.214 KA relative to UGCAUGU.
